Test results taken from article PMC11006913.
Changes are numbered by the printed parent chain.

Legend:
Test in all cases: PBM; 200 nM protein, PBS
Conditions in all cases: dsDNA, one strand shown
[1] = molecular target: T1, VENTX (Homo sapiens, UniProt O95231 78-163, R121Q)
T1 sequence: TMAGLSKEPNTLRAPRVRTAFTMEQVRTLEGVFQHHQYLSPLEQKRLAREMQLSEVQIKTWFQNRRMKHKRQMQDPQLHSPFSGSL

[2] = molecular target: T2, VENTX (Homo sapiens, UniProt O95231 78-163)
T2 sequence: T1 sequence with Q44R

[3] = molecular target: T3, VENTX (Homo sapiens, UniProt O95231 78-163, Y115F)
T3 sequence: T1 sequence with Y38F, Q44R

[4] = molecular target: T4, PAX4 (Homo sapiens, UniProt O43316 9-242, R200K)
T4 sequence: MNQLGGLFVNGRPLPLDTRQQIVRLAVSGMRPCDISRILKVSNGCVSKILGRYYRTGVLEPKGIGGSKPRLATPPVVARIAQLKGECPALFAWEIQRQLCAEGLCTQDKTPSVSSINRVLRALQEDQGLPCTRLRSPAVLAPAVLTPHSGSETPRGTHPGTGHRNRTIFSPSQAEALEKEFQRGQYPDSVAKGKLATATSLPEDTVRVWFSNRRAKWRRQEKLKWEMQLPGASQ

[5] = molecular target: T5, PAX4 (Homo sapiens, UniProt O43316 9-242)
T5 sequence: T4 sequence with K192R

[6] = molecular target: MSX2 (Homo sapiens, UniProt P35548 130-214, R199I)
[7] = molecular target: T6, PAX4 (Homo sapiens, UniProt O43316 9-242, R200Q)
T6 sequence: T4 sequence with K192Q

[8] = molecular target: T7, PAX4 (Homo sapiens, UniProt O43316 9-242, F177V)
T7 sequence: T4 sequence with F169V, K192R

[9] = molecular target: T8, PAX4 (Homo sapiens, UniProt O43316 9-242, F177Y)
T8 sequence: T4 sequence with F169Y, K192R

[10] = molecular target: T9, PAX4 (Homo sapiens, UniProt O43316 9-242, R227W)
T9 sequence: T4 sequence with K192R, R219W

[11] = molecular target: HOXA7 (Homo sapiens, UniProt P31268 116-202)
[12] = molecular target: VAX1 (Homo sapiens, UniProt Q5SQQ9 86-172)
[13] = molecular target: VAX1 (Homo sapiens, UniProt Q5SQQ9 86-172, T142I)
[14] = molecular target: HOXA7 (Homo sapiens, UniProt P31268 116-202, W177C)
[15] = molecular target: VAX1 (Homo sapiens, UniProt Q5SQQ9 86-172, K157R)
[16] = molecular target: HOXC10 (Homo sapiens, UniProt Q9NYD6 254-340)
[17] = molecular target: ALX1 (Homo sapiens, UniProt Q15699 118-204, L144V)
[18] = molecular target: ALX3 (Homo sapiens, UniProt O95076 139-225, N203Q)
[19] = molecular target: ALX1 (Homo sapiens, UniProt Q15699 118-204, L144R)
[20] = molecular target: HOXC10 (Homo sapiens, UniProt Q9NYD6 254-340, K271E)
[21] = molecular target: ALX3 (Homo sapiens, UniProt O95076 139-225)
[22] = molecular target: ALX3 (Homo sapiens, UniProt O95076 139-225, L168Q)
[23] = molecular target: ALX3 (Homo sapiens, UniProt O95076 139-225, L168V)
[24] = molecular target: ALX1 (Homo sapiens, UniProt Q15699 118-204)
[25] = molecular target: ALX3 (Homo sapiens, UniProt O95076 139-225, N203S)
[26] = molecular target: ALX4 (Homo sapiens, UniProt Q9H161 200-286)
[27] = molecular target: ALX4 (Homo sapiens, UniProt Q9H161 200-286, Q225E)
[28] = molecular target: HOXA2 (Homo sapiens, UniProt O43364 129-215, R185T)
[29] = molecular target: HOXA2 (Homo sapiens, UniProt O43364 129-215, R185K)
[30] = molecular target: MSX2 (Homo sapiens, UniProt P35548 130-214)
[31] = molecular target: MSX2 (Homo sapiens, UniProt P35548 130-214, F161Y)
[32] = molecular target: HOXA2 (Homo sapiens, UniProt O43364 129-215, Y150S)
[33] = molecular target: HOXA2 (Homo sapiens, UniProt O43364 129-215)
Chain of HOXA2 (Homo sapiens, UniProt O43364 129-215) (O43364 129-215): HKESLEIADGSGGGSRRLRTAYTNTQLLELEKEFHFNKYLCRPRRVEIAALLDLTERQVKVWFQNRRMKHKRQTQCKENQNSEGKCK

Chain of MSX2 (Homo sapiens, UniProt P35548 130-214, R199I) (P35548 130-214 R199I): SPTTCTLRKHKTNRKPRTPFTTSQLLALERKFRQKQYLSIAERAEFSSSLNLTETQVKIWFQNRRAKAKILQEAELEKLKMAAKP
Chain of HOXA7 (Homo sapiens, UniProt P31268 116-202) (P31268 116-202): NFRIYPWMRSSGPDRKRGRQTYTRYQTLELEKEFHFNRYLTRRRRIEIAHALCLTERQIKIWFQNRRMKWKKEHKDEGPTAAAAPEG
Chain of HOXA7 (Homo sapiens, UniProt P31268 116-202, W177C) (P31268 116-202 W177C): as the sequence (P31268 116-202) above, with W62C counted along it
Chain of ALX3 (Homo sapiens, UniProt O95076 139-225, N203Q) (O95076 139-225 N203Q): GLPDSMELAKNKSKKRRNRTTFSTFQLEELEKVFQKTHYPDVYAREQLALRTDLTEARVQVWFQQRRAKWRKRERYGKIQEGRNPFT
Chain of ALX4 (Homo sapiens, UniProt Q9H161 200-286, Q225E) (Q9H161 200-286 Q225E): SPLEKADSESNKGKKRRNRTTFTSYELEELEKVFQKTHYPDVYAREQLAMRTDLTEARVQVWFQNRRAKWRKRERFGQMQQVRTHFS
Chain of ALX4 (Homo sapiens, UniProt Q9H161 200-286) (Q9H161 200-286): as the sequence (Q9H161 200-286 Q225E) above, with E26Q counted along it
Chain of ALX1 (Homo sapiens, UniProt Q15699 118-204) (Q15699 118-204): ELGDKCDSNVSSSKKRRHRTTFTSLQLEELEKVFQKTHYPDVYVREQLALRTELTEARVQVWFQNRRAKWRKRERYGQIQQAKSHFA
Chain of HOXA2 (Homo sapiens, UniProt O43364 129-215, R185T) (O43364 129-215 R185T): as the sequence (O43364 129-215) above, with R57T counted along it
Chain of MSX2 (Homo sapiens, UniProt P35548 130-214, F161Y) (P35548 130-214 F161Y): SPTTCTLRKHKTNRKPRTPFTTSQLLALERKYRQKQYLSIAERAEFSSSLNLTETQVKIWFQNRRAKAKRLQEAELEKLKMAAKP
Chain of HOXA2 (Homo sapiens, UniProt O43364 129-215, Y150S) (O43364 129-215 Y150S): as the sequence (O43364 129-215) above, with Y22S counted along it
Chain of ALX1 (Homo sapiens, UniProt Q15699 118-204, L144R) (Q15699 118-204 L144R): as the sequence (Q15699 118-204) above, with L27R counted along it
Chain of HOXC10 (Homo sapiens, UniProt Q9NYD6 254-340) (Q9NYD6 254-340): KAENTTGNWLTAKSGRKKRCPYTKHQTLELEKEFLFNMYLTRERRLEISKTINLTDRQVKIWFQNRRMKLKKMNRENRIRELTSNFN
Chain of VAX1 (Homo sapiens, UniProt Q5SQQ9 86-172) (Q5SQQ9 86-172): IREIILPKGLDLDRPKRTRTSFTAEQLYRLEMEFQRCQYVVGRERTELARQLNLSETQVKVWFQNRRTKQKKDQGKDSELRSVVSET
Chain of ALX3 (Homo sapiens, UniProt O95076 139-225, N203S) (O95076 139-225 N203S): as the sequence (O95076 139-225 N203Q) above, with Q65S counted along it
Chain of MSX2 (Homo sapiens, UniProt P35548 130-214) (P35548 130-214): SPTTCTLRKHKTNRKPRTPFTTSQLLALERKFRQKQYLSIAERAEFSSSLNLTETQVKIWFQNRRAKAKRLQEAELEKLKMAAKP
Chain of VAX1 (Homo sapiens, UniProt Q5SQQ9 86-172, K157R) (Q5SQQ9 86-172 K157R): as the sequence (Q5SQQ9 86-172) above, with K72R counted along it
Chain of ALX1 (Homo sapiens, UniProt Q15699 118-204, L144V) (Q15699 118-204 L144V): as the sequence (Q15699 118-204) above, with L27V counted along it
Chain of VAX1 (Homo sapiens, UniProt Q5SQQ9 86-172, T142I) (Q5SQQ9 86-172 T142I): as the sequence (Q5SQQ9 86-172) above, with T57I counted along it
Chain of ALX3 (Homo sapiens, UniProt O95076 139-225) (O95076 139-225): as the sequence (O95076 139-225 N203Q) above, with Q65N counted along it
Chain of ALX3 (Homo sapiens, UniProt O95076 139-225, L168Q) (O95076 139-225 L168Q): as the sequence (O95076 139-225 N203Q) above, with L30Q, Q65N counted along it
Chain of HOXC10 (Homo sapiens, UniProt Q9NYD6 254-340, K271E) (Q9NYD6 254-340 K271E): as the sequence (Q9NYD6 254-340) above, with K18E counted along it
Chain of HOXA2 (Homo sapiens, UniProt O43364 129-215, R185K) (O43364 129-215 R185K): as the sequence (O43364 129-215) above, with R57K counted along it
Chain of ALX3 (Homo sapiens, UniProt O95076 139-225, L168V) (O95076 139-225 L168V): as the sequence (O95076 139-225 N203Q) above, with L30V, Q65N counted along it

CTAATCGA
binding signal [1]: 11.6 upbm affinity estimate (log intensity, higher = more binding, comparable within an allelic series) | binding signal [2]: 12.5 upbm affinity estimate (log intensity, higher = more binding, comparable within an allelic series) | binding signal [3]: 11.1 upbm affinity estimate (log intensity, higher = more binding, comparable within an allelic series)

CATGGCGG
binding signal [1]: 7.95 upbm affinity estimate (log intensity, higher = more binding, comparable within an allelic series) | binding signal [2]: 7.8 upbm affinity estimate (log intensity, higher = more binding, comparable within an allelic series) | binding signal [3]: 7.87 upbm affinity estimate (log intensity, higher = more binding, comparable within an allelic series)

ACCAATCA
binding signal [1]: 9.98 upbm affinity estimate (log intensity, higher = more binding, comparable within an allelic series) | binding signal [2]: 10.7 upbm affinity estimate (log intensity, higher = more binding, comparable within an allelic series) | binding signal [4]: 10.5 upbm affinity estimate (log intensity, higher = more binding, comparable within an allelic series) | binding signal [5]: 10.6 upbm affinity estimate (log intensity, higher = more binding, comparable within an allelic series) | binding signal [6]: 10.9 upbm affinity estimate (log intensity, higher = more binding, comparable within an allelic series) | binding signal [7]: 10.7 upbm affinity estimate (log intensity, higher = more binding, comparable within an allelic series) | binding signal [8]: 9.96 upbm affinity estimate (log intensity, higher = more binding, comparable within an allelic series) | binding signal [9]: 10.1 upbm affinity estimate (log intensity, higher = more binding, comparable within an allelic series) | binding signal [10]: 10 upbm affinity estimate (log intensity, higher = more binding, comparable within an allelic series)

GTATTAAA
binding signal [1]: 9.94 upbm affinity estimate (log intensity, higher = more binding, comparable within an allelic series) | binding signal [2]: 10.3 upbm affinity estimate (log intensity, higher = more binding, comparable within an allelic series)

CCAAGGGC
binding signal [1]: 8.09 upbm affinity estimate (log intensity, higher = more binding, comparable within an allelic series) | binding signal [2]: 8.33 upbm affinity estimate (log intensity, higher = more binding, comparable within an allelic series) | binding signal [3]: 8.21 upbm affinity estimate (log intensity, higher = more binding, comparable within an allelic series)

CAGGGCCC
binding signal [1]: 8.07 upbm affinity estimate (log intensity, higher = more binding, comparable within an allelic series) | binding signal [2]: 8.08 upbm affinity estimate (log intensity, higher = more binding, comparable within an allelic series) | binding signal [11]: 8.32 upbm affinity estimate (log intensity, higher = more binding, comparable within an allelic series) | binding signal [3]: 7.87 upbm affinity estimate (log intensity, higher = more binding, comparable within an allelic series) | binding signal [12]: 7.03 upbm affinity estimate (log intensity, higher = more binding, comparable within an allelic series) | binding signal [13]: 7.1 upbm affinity estimate (log intensity, higher = more binding, comparable within an allelic series) | binding signal [14]: 8.37 upbm affinity estimate (log intensity, higher = more binding, comparable within an allelic series) | binding signal [15]: 6.99 upbm affinity estimate (log intensity, higher = more binding, comparable within an allelic series)

AATGTATC
binding signal [1]: 9.76 upbm affinity estimate (log intensity, higher = more binding, comparable within an allelic series) | binding signal [2]: 10.1 upbm affinity estimate (log intensity, higher = more binding, comparable within an allelic series)

CTGGCGCA
binding signal [1]: 8.11 upbm affinity estimate (log intensity, higher = more binding, comparable within an allelic series) | binding signal [2]: 8.09 upbm affinity estimate (log intensity, higher = more binding, comparable within an allelic series) | binding signal [16]: 9.99 upbm affinity estimate (log intensity, higher = more binding, comparable within an allelic series) | binding signal [3]: 8.2 upbm affinity estimate (log intensity, higher = more binding, comparable within an allelic series) | binding signal [17]: 6.29 upbm affinity estimate (log intensity, higher = more binding, comparable within an allelic series) | binding signal [18]: 7.76 upbm affinity estimate (log intensity, higher = more binding, comparable within an allelic series) | binding signal [19]: 6.21 upbm affinity estimate (log intensity, higher = more binding, comparable within an allelic series) | binding signal [20]: 10 upbm affinity estimate (log intensity, higher = more binding, comparable within an allelic series) | binding signal [21]: 7.58 upbm affinity estimate (log intensity, higher = more binding, comparable within an allelic series) | binding signal [22]: 7.71 upbm affinity estimate (log intensity, higher = more binding, comparable within an allelic series) | binding signal [23]: 7.74 upbm affinity estimate (log intensity, higher = more binding, comparable within an allelic series) | binding signal [24]: 6.24 upbm affinity estimate (log intensity, higher = more binding, comparable within an allelic series) | binding signal [25]: 7.82 upbm affinity estimate (log intensity, higher = more binding, comparable within an allelic series)

CCGAGGGC
binding signal [1]: 7.98 upbm affinity estimate (log intensity, higher = more binding, comparable within an allelic series) | binding signal [2]: 8.24 upbm affinity estimate (log intensity, higher = more binding, comparable within an allelic series) | binding signal [26]: 8.14 upbm affinity estimate (log intensity, higher = more binding, comparable within an allelic series) | binding signal [3]: 8.11 upbm affinity estimate (log intensity, higher = more binding, comparable within an allelic series) | binding signal [27]: 8.07 upbm affinity estimate (log intensity, higher = more binding, comparable within an allelic series) | binding signal [28]: 7.12 upbm affinity estimate (log intensity, higher = more binding, comparable within an allelic series) | binding signal [6]: 9.49 upbm affinity estimate (log intensity, higher = more binding, comparable within an allelic series) | binding signal [29]: 10.3 upbm affinity estimate (log intensity, higher = more binding, comparable within an allelic series) | binding signal [30]: 9.42 upbm affinity estimate (log intensity, higher = more binding, comparable within an allelic series) | binding signal [31]: 9.43 upbm affinity estimate (log intensity, higher = more binding, comparable within an allelic series) | binding signal [32]: 10.3 upbm affinity estimate (log intensity, higher = more binding, comparable within an allelic series) | binding signal [33]: 7.2 upbm affinity estimate (log intensity, higher = more binding, comparable within an allelic series)

ATTAGGTG
binding signal [1]: 10.8 upbm affinity estimate (log intensity, higher = more binding, comparable within an allelic series) | binding signal [2]: 11.2 upbm affinity estimate (log intensity, higher = more binding, comparable within an allelic series) | binding signal [11]: 10 upbm affinity estimate (log intensity, higher = more binding, comparable within an allelic series) | binding signal [3]: 10.5 upbm affinity estimate (log intensity, higher = more binding, comparable within an allelic series) | binding signal [14]: 8.8 upbm affinity estimate (log intensity, higher = more binding, comparable within an allelic series)
